# In the library only some 31% were active in any assay of this set; here they are far more common.
# CYP2C9 activ: human CYP2C9 activators, primary screen, biochemical, luminescence | recombinant CYP2C9, luciferin-H conversion; hits give high values; factor 1 = untreated enzyme, 0 = blocked | activation factor at 5 µM | actives 1.4% (n = 96,000) | AID 1024, 2008;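 active means activation factor of 2 or more for CYP2C9 at a 5 µM dose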;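 further: 0 = sulfaphenazole-blocked wells and 1 = vehicle-only wells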
# Target sequence (P11712 whole entry, looked up): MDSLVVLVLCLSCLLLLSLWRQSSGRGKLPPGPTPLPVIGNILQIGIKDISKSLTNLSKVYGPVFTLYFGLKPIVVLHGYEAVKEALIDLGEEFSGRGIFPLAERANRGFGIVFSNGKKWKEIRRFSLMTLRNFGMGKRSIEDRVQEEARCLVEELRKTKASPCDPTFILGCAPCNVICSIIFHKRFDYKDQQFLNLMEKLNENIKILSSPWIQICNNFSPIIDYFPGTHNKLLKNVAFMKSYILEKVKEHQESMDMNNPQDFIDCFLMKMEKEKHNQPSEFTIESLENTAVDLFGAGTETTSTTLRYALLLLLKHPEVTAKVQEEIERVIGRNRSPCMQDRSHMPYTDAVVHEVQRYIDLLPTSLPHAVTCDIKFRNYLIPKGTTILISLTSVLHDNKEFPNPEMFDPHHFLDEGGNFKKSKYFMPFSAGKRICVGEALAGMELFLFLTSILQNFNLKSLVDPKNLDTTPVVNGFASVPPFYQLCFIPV
# PLAP act: PLAP enzyme activators, biochemical, luminescence, HTS; purified PLAP enzyme, luminescent substrate read-out; hits give high values; activation fold at 20 µM; actives 1.2% (n = 96,000); in the data active means activation fold above about 2
# CYP2C9 inh: blockers of cytochrome P450 2C9 activity – biochemical, luminescence, ADME assay, primary screen; P11712; CYP2C9 Supersomes, luciferin-H conversion; inhibition, % at 5 µM; actives 20% (n = 96,000);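 active means blocking of liver enzyme CYP2C9 beyond about 50% at 5 µM, limit read from the data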
# CYP2C19 act: human CYP2C19 activators, primary screen, biochemical, luminescence; Cytochrome P450 2C19 (Homo sapiens), P33261; recombinant CYP2C19, luciferin-H EGE luminescence; hits give high values; 0 = fully inhibited enzyme, 1 = untreated enzyme; activation factor at 5 µM; 96,000 tested, under 10 active;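 active means activation factor of at least 2 at 5 µM in the primary screen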;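 further: 0 = wells with 2.5 mM tranylcypromine and 1 = vehicle-only wells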
# CYP2C19 inhib: blockers of cytochrome P450 2C19 activity – biochemical, luminescence, ADME assay, primary screen. P33261. CYP2C19 Supersomes, luciferin-H EGE luminescence, 30 min. inhibition, % at 5 µM. actives 21% (n = 96,000);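 active means CYP2C19 inhibition above a set limit at 5 µM in the primary screen, cut at about 50% in these data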;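 further: plate controls were negative control wells for no effect and 2.5 mM tranylcypromine positive control for full effect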
# Starred values were filed as active, the others as inactive.
SMILES,CYP2C9 activ,PLAP act,CYP2C9 inh,CYP2C19 act,CYP2C19 inhib
CCOC(=O)C1CSC(CC(=O)Nc2ccc(Cl)c(Cl)c2)C(=O)N1 (stereo not drawn),1.4,1.2,-36.9,0.8,17.9
Cc1nc(NC(=O)c2ccccc2)sc1-c1csc(Nc2cccc(Cl)c2)n1,0.8,0.9,22.5,0.7,27.1
Cn1c(Cn2nnc3ccccc32)nnc1SCC(N)=O,1.2,1.3,-19.4,1.2,-20.3
Cc1ccccc1Cc1c(C)nc2c(C(=O)NCc3ccc4c(c3)OCO4)cnn2c1C,0.8,0.9,15.4,0.9,8.7
OC(CNCC(c1ccco1)N1CCCCC1)c1ccccc1 (stereo not drawn),1,1,0.3,0.8,17.8
Cc1ccc2c(n1)sc1c(N)ncnc12,1,1.1,-3.4,1.1,-6.3
CCc1cc2cc3c(cc2nc1SCC(=O)Nc1cc(C)on1)OCO3,1.2,1.2,-23.1,1.1,-14.7
Cc1cc(C)nc(NC(=O)c2cccc(Cl)c2)n1,1,0.9,2.0,0.9,5.3
COc1ccc(NC(=O)CSC2CCCCC2)cc1,0.5,1.1,50.8*,0,97.5*
CCOC(=O)N1CCN(C(=O)CN(c2cc(Cl)ccc2OC)S(=O)(=O)c2ccccc2)CC1,0.4,1.7,64.7*,0.8,24.3
COCCCn1c2nc3ccccc3nc2c2c(=O)n(Cc3ccccc3Cl)cnc21,1,0.8,1.3,0.8,23.2
COc1ccc(N2CCN(C(=O)c3cc4c(-c5cccc(OC)c5)nn(C)c4s3)CC2)cc1,0.5,1.1,51.3*,0.8,22.9
COc1ccc(CCNC2CC(=O)N(CCc3ccccc3)C2=O)cc1 (stereo not drawn),0.7,1.9,34.5,0.3,70.4*
O=C(CSc1nc2ccsc2c(=O)n1Cc1ccccc1)NCc1ccco1,0.7,1,34.9,1.1,-6.6
Cc1nn(Cc2ccccc2Cl)c(C)c1NC(=O)c1cc(-c2ccc(F)cc2)on1,0.5,0.8,49.8,0.9,10.2
CC(C)NS(=O)(=O)c1ccc(N2C(=O)c3ccccc3C2=O)cc1,0.9,1.2,13.2,0.9,10.1
O=C(NC(=S)NNC(=O)c1cccs1)c1ccco1,0.9,2.2*,11.4,1.1,-7.9
O=c1c(C=Nc2ccc(Oc3ccccc3)cc2)c[nH]n1-c1cccc(Cl)n1,0.8,1,19.4,0.9,11.1
CCCC(=O)N(Cc1cc2ccccc2[nH]c1=O)c1ccccc1OC,0.1,1,86.9*,0.4,64.8*
Clc1cccc(CON/C=N/c2ncnc3sccc23)c1,0.5,0.8,50.5*,0.2,80.5*
COCCNC(=S)N/N=C(\C)c1ccc(-n2ccnc2)cc1,0,1.2,99.7*,0,98.9*
Clc1ccc(C2C3=C(Nc4ncnn42)c2ccccc2CC3)cc1 (stereo not drawn),0.3,1.5,68.8*,0.2,79.7*
O=C1CN(C(=O)CSc2nnc(C3CC3)n2-c2ccccc2)c2ccccc2N1,0.9,1,10.8,0.9,12.4
CCCSc1oc(-c2ccco2)nc1S(=O)(=O)c1ccccc1,1.2,1.2,-24.0,0.1,89.8*
O=S(=O)(NC1CC2CCC1C2)c1ccc(Br)s1 (stereo not drawn),0.2,0.8,83.6*,0.4,64.1*
SMILES,CYP2C9 activ,PLAP act,CYP2C9 inh,CYP2C19 act,CYP2C19 inhib
Cc1oc(-c2ccccc2)nc1C(=O)OCC(=O)NC(=O)NCC(C)C,0.5,1.4,50.6*,0.8,24.8
CC1CN(C(=O)c2cccs2)CCN1C(=O)c1cccs1 (stereo not drawn),0.1,1.2,88.6*,0,96.0*
CCOC(=O)Cc1cc(=O)n2[nH]c(C)c(-c3ccccc3)c2n1,1.1,1.1,-5.1,1.1,-11.3
COc1ccccc1NC(=O)N1CCCC(c2nc3c(nnn3Cc3ccc(C)cc3)c(=O)[nH]2)C1 (stereo not drawn),0.7,1.1,26.9,0.3,66.9*
Cc1cc(N2CCN(c3nnnn3-c3ccccc3)CC2)n2ncnc2n1,0.7,0.8,30.7,0.3,65.6*
Cc1ccc(-c2c(C)sc(=NC(=O)c3ccco3)n2C)cc1,0.2,1.2,76.6*,0.8,21.2
O=C(c1cccs1)N1CCN(c2ncccn2)CC1,0.8,0.8,22.9,0.7,32.7
COC(=O)c1ccc(OC)c(CSc2nnc(-c3ccc(C(C)(C)C)cc3)o2)c1,0.2,0.9,84.0*,0.1,90.3*
CCc1nnc(NC(=O)C(=O)NCCOC(=O)c2ccccc2Cl)s1,0.8,1.2,16.9,0.8,18.2
Cc1cc(C)c2c(=O)c3c(oc2c1)C(=O)N(CCO)C3c1cccc(O)c1 (stereo not drawn),0.5,1.4,53.5*,0.5,50.3*
C=CCSc1nc2c(c(=O)n(C)c(=O)n2C)n1CC,1,0.9,2.1,0.9,14.4
C=C(C)COc1ccc(-c2[nH]ncc2Oc2ccccc2OC)c(O)c1,0.2,2*,84.7*,0.4,61.1*
Cc1cccc(-n2c(CCN3C(=O)c4ccccc4C3=O)nc3ccccc3c2=O)n1,0.9,1.2,9.5,0.9,11.6
Nc1c(C(=O)NCc2ccccc2)sc2nc(N3CCOCC3)c3c(c12)CCCC3,0.1,1.1,86.3*,0.8,21.6
O=P(O)(c1ccc(Cl)cc1)c1ccc(Cl)cc1,0.6,1.4,44.2,0.7,27.2
O=C(CCc1nc(-c2ccccc2F)no1)Nc1ccc(Oc2ccccc2)cc1,0.8,0.9,22.5,0.9,8.0
CCN1C(=O)NC2C1N(S(C)(=O)=O)CCN2S(C)(=O)=O (stereo not drawn),1.1,0.9,-7.4,1,-4.3
N#CCCN(C(=O)CSc1ccc2c(c1)OCCO2)c1ccc(F)cc1,0.9,0.9,11.2,0.5,47.3
COc1ccc(NC(=O)c2ccc(COc3ccccc3Br)o2)cc1OC,0.3,1,73.1*,0.6,36.5
Cc1ccc(CNc2ccc(Cl)cc2[N+](=O)[O-])cc1,0.9,0.9,10.8,0.9,5.6
CCOC(=O)c1c(C)[nH]c2cc(Br)c(O)cc12,0.3,0.9,68.4*,0.3,68.2*
COC(=O)CC(N)c1ccc(OC)c2ccccc12 (stereo not drawn),1.1,1,-7.3,0.8,16.0
CC(C)C(OC(=O)c1ccco1)C(=O)NCc1ccccc1 (stereo not drawn),0.8,0.8,23.3,0.7,32.8
Cc1cc(N2CC34C=CC(O3)C(C(=O)O)C4C2=O)no1 (stereo not drawn),1.3,1.1,-25.4,1.1,-10.9
O=S(=O)(Nc1ccccc1F)c1ccc2nsnc2c1,0.6,0.9,37.9,0.4,63.4*
O=S(=O)(NC1CCN(Cc2ccccc2)CC1)c1cccc2cccnc12,1.5,1.3,-54.1,0.9,11.3
Cc1ccccc1NC(=O)NCCN1C(=O)C2C3C=CC(C3)C2C1=O (stereo not drawn),1,1,4.6,0.5,50.2*
COc1ccc(N2CCN(C(=O)CSc3nnc(Cn4nnc5ccccc54)n3C)CC2)cc1,0.7,1.5,33.9,0.8,15.4
